Consider six molecules from ChEMBL document CHEMBL1961873, “Compounds: GSK PKIS; Assays: Nanosyn kinase panel” (2012).

The target of test [1] is Tyrosine-protein kinase Fer (Homo sapiens) (UniProt P16591). Conditions: at 1 µM.
The target in test [2] is Tyrosine-protein kinase Fes/Fps (Homo sapiens) (UniProt P07332). The following applies: at 0.1 µM.
For test [3] the target is unchanged. Conditions: at 1 µM.
The target in test [4] is Fibroblast growth factor receptor 1 (Homo sapiens) (UniProt P11362). The following applies: at 0.1 µM.
Chain of Fibroblast growth factor receptor 1 (Homo sapiens) (P11362 22-822 limits assumed): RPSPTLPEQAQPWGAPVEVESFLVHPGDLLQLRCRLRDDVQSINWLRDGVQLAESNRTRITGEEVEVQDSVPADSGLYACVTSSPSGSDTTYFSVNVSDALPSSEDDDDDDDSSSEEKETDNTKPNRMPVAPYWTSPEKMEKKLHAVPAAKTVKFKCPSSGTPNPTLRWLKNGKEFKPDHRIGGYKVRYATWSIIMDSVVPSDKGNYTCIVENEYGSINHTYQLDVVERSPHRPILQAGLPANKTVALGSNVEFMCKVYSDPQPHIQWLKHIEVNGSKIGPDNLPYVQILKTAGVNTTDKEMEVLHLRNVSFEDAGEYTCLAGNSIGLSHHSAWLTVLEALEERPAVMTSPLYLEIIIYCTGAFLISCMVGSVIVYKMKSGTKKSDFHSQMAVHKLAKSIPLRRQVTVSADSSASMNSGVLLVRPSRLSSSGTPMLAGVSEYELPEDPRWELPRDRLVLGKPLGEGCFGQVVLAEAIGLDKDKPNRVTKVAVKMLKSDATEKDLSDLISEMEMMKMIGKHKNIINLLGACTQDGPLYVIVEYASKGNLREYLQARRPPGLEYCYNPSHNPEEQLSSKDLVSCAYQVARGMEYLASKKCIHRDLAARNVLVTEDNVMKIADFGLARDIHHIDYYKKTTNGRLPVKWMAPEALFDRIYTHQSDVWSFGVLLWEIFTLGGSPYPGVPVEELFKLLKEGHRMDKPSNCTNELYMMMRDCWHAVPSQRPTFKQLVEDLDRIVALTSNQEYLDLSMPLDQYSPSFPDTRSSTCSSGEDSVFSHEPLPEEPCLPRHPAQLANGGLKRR
Test [5] has the same target. The following applies: at 1 µM.
Test [6] concerns the target Fibroblast growth factor receptor 2 (Homo sapiens) (UniProt P21802). Conditions: at 0.1 µM.
Test [7] shares this target. The following applies: at 1 µM.
In test [8] the target is Fibroblast growth factor receptor 3 (Homo sapiens) (UniProt P22607). The following applies: at 0.1 µM.
Chain of Fibroblast growth factor receptor 3 (Homo sapiens) (P22607 23-806 limits assumed): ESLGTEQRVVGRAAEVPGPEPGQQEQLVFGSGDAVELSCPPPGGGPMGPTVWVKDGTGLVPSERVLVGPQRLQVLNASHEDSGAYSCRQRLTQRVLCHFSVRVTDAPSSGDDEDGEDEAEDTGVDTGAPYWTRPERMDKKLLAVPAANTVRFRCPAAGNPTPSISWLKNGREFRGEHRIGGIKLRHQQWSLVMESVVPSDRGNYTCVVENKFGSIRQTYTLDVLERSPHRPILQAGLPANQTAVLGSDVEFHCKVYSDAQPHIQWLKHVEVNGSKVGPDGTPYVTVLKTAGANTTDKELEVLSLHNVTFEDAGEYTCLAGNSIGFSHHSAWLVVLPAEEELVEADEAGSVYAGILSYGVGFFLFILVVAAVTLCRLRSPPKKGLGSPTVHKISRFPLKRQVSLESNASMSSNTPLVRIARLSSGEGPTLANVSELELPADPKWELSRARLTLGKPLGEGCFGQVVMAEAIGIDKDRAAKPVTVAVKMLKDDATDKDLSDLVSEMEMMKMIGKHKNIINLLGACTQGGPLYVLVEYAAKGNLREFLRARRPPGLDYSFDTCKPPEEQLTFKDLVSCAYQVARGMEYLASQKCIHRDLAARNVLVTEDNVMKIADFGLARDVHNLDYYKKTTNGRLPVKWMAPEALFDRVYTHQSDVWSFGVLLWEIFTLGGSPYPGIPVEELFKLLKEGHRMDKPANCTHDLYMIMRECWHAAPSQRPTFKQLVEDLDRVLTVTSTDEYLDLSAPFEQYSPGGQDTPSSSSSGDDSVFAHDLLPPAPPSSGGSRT
Test [9] shares this target. The following applies: at 1 µM.
Test [10] deals with Fibroblast growth factor receptor 4 (Homo sapiens) (UniProt P22455). Conditions: at 0.1 µM.
The target is the same in test [11]. Conditions: at 1 µM.
In test [12] the target is Tyrosine-protein kinase Fgr (Homo sapiens) (UniProt P09769). The following applies: at 0.1 µM.
Chain of Tyrosine-protein kinase Fgr (Homo sapiens) (P09769 2-529 limits assumed): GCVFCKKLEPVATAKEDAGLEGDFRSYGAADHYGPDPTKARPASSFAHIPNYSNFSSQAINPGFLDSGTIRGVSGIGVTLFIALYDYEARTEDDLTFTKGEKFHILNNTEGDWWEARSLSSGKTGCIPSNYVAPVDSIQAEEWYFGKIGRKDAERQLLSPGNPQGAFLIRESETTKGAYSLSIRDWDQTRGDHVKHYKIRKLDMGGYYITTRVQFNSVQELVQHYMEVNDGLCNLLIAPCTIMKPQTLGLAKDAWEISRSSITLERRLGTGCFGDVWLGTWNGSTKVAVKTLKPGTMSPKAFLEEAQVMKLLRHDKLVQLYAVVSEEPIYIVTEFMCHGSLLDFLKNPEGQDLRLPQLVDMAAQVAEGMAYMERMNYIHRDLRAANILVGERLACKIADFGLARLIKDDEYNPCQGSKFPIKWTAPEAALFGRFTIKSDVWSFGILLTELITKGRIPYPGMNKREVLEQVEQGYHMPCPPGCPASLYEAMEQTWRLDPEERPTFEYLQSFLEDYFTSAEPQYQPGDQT
Test [13] has the same target. The following applies: at 1 µM.
In test [14] the target is Vascular endothelial growth factor receptor 1 (Homo sapiens) (UniProt P17948). The following applies: at 0.1 µM.
For test [15] the target is unchanged. Conditions: at 1 µM.
The target in test [16] is Receptor-type tyrosine-protein kinase FLT3 (Homo sapiens) (UniProt P36888). Conditions: at 0.1 µM.
For test [17] the target is unchanged. Conditions: at 1 µM.
Test [18] relates to T1, Receptor-type tyrosine-protein kinase FLT3 (Homo sapiens), P36888 [D835Y].
T1 sequence (whole entry): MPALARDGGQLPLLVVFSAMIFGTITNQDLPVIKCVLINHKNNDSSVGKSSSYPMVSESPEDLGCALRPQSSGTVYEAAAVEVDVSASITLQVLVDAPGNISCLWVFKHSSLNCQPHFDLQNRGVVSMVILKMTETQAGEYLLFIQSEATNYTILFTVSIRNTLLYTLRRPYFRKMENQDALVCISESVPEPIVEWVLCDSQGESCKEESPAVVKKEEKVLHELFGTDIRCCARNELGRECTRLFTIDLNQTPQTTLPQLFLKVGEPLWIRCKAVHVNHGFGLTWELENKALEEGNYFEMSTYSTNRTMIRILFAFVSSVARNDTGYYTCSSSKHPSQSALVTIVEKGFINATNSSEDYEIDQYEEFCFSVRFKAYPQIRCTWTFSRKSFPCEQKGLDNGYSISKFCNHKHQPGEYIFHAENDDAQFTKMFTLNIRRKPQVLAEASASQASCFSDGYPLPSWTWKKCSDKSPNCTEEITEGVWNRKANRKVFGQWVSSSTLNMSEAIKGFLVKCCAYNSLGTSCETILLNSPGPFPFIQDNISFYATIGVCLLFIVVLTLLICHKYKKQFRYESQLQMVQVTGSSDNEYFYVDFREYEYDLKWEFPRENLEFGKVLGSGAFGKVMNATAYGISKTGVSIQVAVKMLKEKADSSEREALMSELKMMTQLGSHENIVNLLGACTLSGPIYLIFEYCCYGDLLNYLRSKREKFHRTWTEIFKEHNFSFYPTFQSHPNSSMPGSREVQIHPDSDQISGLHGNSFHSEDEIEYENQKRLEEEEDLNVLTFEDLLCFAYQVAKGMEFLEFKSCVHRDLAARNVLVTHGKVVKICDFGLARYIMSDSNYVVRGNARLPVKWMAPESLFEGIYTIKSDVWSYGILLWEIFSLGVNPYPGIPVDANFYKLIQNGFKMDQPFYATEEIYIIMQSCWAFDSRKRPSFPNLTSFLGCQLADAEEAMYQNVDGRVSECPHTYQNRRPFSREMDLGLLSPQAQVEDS
The following applies: at 0.1 µM.

In test [19] the target is Non-receptor tyrosine-protein kinase TYK2 (Homo sapiens) (UniProt P29597). Conditions: at 1 µM.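 Further: values are mean percent inhibition of TYK2 kinase.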
Chain of Non-receptor tyrosine-protein kinase TYK2 (Homo sapiens) (P29597 whole entry): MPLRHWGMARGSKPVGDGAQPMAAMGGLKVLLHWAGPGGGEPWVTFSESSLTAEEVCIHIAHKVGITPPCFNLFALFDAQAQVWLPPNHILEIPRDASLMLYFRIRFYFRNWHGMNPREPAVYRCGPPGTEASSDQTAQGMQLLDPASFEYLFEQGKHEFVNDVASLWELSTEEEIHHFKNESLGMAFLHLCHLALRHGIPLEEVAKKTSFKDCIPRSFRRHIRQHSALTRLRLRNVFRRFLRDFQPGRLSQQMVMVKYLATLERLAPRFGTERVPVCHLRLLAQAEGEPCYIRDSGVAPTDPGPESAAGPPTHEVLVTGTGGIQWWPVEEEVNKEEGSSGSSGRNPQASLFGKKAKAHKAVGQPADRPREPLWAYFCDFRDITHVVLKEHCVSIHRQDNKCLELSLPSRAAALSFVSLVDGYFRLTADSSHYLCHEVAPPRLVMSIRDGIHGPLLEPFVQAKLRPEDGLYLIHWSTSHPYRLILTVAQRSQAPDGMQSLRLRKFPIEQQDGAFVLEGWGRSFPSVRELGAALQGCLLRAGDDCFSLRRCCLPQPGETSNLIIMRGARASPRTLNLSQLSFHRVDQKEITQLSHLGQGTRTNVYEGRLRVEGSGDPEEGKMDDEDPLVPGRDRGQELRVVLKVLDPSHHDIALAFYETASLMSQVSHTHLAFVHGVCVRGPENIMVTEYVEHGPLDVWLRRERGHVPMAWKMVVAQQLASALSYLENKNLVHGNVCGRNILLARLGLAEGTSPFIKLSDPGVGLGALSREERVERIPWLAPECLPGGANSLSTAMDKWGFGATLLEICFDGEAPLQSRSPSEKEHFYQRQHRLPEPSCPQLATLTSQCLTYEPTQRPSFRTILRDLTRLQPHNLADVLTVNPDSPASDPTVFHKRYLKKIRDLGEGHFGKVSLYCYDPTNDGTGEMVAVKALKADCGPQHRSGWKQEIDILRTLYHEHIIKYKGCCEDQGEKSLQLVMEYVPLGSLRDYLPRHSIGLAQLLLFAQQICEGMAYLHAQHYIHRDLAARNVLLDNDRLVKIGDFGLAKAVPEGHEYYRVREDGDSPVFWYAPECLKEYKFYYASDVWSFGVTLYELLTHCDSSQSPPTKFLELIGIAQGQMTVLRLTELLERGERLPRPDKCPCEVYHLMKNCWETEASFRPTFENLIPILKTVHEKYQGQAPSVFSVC
Test [20] concerns the target T2, Tyrosine-protein kinase receptor TYRO3 (Homo sapiens) (UniProt Q06418).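 Further: reported percentages are averaged inhibition values of TYRO3 kinase activity.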
T2 sequence (whole entry): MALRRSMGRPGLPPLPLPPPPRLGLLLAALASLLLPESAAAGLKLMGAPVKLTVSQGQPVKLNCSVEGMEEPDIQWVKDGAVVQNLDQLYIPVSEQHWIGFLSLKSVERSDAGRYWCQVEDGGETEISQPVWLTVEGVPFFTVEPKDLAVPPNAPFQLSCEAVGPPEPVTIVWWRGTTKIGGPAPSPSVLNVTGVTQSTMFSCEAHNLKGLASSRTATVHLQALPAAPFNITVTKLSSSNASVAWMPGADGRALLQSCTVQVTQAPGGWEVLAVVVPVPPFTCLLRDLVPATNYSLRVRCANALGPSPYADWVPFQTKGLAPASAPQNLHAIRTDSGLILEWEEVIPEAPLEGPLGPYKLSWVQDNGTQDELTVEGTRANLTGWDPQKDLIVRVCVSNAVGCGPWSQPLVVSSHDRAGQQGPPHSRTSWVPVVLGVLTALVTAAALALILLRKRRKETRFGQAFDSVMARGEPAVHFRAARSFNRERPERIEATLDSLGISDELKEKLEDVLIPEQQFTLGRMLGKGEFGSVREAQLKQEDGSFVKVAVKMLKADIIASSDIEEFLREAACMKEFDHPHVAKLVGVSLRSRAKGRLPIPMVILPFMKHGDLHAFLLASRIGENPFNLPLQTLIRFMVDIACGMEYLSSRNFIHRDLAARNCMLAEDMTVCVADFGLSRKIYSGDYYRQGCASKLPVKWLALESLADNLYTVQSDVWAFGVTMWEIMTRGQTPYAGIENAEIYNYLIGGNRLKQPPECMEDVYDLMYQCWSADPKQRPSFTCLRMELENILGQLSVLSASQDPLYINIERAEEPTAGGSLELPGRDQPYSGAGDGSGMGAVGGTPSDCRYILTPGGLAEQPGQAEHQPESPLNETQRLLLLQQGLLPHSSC
Conditions: at 0.1 µM.

Chain of Tyrosine-protein kinase Fes/Fps (Homo sapiens) (P07332 whole entry): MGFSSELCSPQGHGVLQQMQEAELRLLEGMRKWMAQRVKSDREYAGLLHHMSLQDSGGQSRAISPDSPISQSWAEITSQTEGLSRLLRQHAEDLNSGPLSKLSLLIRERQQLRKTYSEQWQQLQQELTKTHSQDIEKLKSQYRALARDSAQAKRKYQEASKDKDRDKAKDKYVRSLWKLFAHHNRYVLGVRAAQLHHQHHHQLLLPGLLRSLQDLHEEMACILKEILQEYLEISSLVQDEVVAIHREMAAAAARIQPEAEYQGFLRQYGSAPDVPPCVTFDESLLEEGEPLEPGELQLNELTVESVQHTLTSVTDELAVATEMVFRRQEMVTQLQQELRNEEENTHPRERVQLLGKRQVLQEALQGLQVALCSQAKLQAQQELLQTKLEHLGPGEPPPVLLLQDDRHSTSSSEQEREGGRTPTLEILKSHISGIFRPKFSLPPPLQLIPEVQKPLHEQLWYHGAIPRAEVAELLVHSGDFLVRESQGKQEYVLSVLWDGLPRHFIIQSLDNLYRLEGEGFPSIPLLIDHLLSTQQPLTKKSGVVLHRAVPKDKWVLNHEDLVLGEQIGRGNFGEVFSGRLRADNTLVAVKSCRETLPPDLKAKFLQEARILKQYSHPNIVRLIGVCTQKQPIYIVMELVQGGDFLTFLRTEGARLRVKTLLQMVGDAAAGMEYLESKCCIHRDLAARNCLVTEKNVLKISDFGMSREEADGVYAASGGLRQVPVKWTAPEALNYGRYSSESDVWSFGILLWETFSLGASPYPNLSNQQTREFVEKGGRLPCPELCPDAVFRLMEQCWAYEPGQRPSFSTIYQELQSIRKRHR
Chain of Tyrosine-protein kinase Fer (Homo sapiens) (P16591 whole entry, looked up): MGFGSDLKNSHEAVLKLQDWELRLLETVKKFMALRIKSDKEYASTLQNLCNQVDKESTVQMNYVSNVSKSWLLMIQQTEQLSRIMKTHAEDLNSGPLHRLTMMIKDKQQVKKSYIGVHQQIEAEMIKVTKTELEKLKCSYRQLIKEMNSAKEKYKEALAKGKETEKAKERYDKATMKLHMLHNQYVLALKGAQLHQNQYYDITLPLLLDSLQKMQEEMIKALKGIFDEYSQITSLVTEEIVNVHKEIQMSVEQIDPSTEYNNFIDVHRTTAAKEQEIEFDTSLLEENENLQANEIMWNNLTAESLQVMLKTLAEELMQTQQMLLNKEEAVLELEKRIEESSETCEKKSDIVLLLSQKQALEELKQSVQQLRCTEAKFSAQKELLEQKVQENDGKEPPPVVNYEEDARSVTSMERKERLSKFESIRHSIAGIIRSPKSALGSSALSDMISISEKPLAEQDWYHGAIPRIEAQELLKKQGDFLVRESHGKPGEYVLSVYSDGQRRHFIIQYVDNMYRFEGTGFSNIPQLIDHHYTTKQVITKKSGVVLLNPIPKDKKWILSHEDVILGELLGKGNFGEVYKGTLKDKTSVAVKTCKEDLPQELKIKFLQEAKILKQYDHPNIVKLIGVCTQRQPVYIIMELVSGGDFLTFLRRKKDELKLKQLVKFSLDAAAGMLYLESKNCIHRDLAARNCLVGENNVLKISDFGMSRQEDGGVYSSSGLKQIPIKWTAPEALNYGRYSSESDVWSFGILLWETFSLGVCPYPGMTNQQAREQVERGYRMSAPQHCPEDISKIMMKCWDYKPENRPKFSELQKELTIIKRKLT

Take `Cc1ccc(Nc2ccnc(Nc3cccc(C(N)=O)c3)n2)cc1O`: the inhibition worked out at 23.4% in test [1]; 2.5% in [2]; 10.7% in [3]; 4.6% in test [4]; 34.8% in test [5]; 1.51% in test [6]. Besides, the inhibition in test [7] is 26.6%; in test [8], 3.55%; in test [9] it was 18.4%; in test [10], -3.61%; in [11], 3.08%; in test [12] it was 52.6%. For the same molecule, the inhibition was found to be 72.8% in [13]; 69.9% in test [14]; 97.8% in test [15]; 18.8% in test [16]; 64.5% in [17]; 30.1% in test [18]. Moreover, the inhibition in [19] came out at 16.9%; in [20] it was 13.1%.

As to `CN(C)C(=O)O[C@@H]1CN[C@@H](C#Cc2cc3ncnc(Nc4ccc(OCc5cccc(F)c5)c(Cl)c4)c3s2)C1`, the inhibition in test [1] was -0.72%; in [2], -0.22%; in [3], 1.12%; in [4], -0.27%; in test [5], 1.69%; in [6] it was 0.19%. In addition, the inhibition in [7] was 4.88%; in [8], -0.96%; in test [9] it was 2.96%; in test [10] it was -1.62%; in [11] it was 0.26%; in [12], 4.03%. Further, the inhibition in [13] was 8.75%; in test [14] it was -0.77%; in [15], 1.01%; in test [16], -1.89%; in [17] it was -0.37%; in [18], -2.1%. Besides, the inhibition was 0.28% in [19] and -0.78% in test [20].

In the case of `COc1cccc(-n2ncc3c(N/N=C/c4ccc(S(C)(=O)=O)cc4)ncnc32)c1`, the inhibition in test [1] is 2.49%; in test [2], 0.5%; in test [3] it was 0.07%; in test [4], 3.99%; in test [5], 0.92%; in [6], -2.62%. The inhibition was 4.85% in test [7]; 1.85% in test [8]; 4.08% in test [9]; -2.71% in test [10]; -1.16% in test [11]; 28.5% in test [12]. In addition, the inhibition came to 64% in test [13]; 5.44% in [14]; 18.8% in test [15]; 8.26% in test [16]; 27.9% in [17]; 18.6% in test [18]. In addition, the values for the inhibition in test [19] and in [20] were 1.37% and 10.6%, respectively.

In the case of `C[C@@H](Oc1cc(-n2cnc3ccc(OC[C@@H](O)CO)cc32)sc1C(N)=O)c1ccccc1Cl`, the inhibition was 4.95% in test [1]; -0.94% in [2]; 0.05% in test [3]; -7.07% in test [4]; 0.72% in [5]; -1.37% in [6]. In addition, the inhibition was 8.23% in test [7]; 0.92% in [8]; 6.57% in test [9]; -1.57% in [10]; 0.23% in [11]; 0.03% in [12]. Besides, the inhibition in test [13] was 4.04%; in test [14] it was -1.57%; in [15], -1.26%; in test [16], 0.49%; in [17], 5.21%; in [18], -3.1%. Also, the inhibition is 2.03% in test [19] and -0.16% in [20].

For `COc1cccc(-n2nc(C)c3c(N/N=C(\C)c4ccncc4)ncnc32)c1`, the inhibition in [1] was 1.89%; in test [2], 0.8%; in test [3] it was 0.14%; in test [4] it was 1.88%; in test [5] it was -1.01%; in [6], 3.14%. For the same molecule, the inhibition in [7] is -0.1%; in test [8] it was 1.89%; in [9] it was 2%; in test [10] it was 1.2%; in [11], -0.8%; in test [12], 1.55%. The inhibition in [13] is 4.36%; in test [14] it was -0.52%; in test [15], -0.07%; in test [16] it was 0.32%; in test [17], -1.96%; in test [18], -4.92%. The inhibition in test [19] was -0.79%; in test [20] it was 1.37%.

On to `COC(=O)c1ccc2c(c1)C(=Cc1cc(Br)c(O)c(Br)c1)C(=O)N2`, for which the inhibition in test [1] came out at 7.48%; in test [2] it was 3.27%; in test [3] it was 4.01%; in test [4], 3.15%; in [5], 6.87%; in test [6], 7.19%. The inhibition in test [7] is 8.86%; in [8] it was 8.03%; in test [9], 5.51%; in test [10], 4.35%; in [11], 3.36%; in test [12] it was 0.15%. Moreover, the inhibition in test [13] was 9.32%; in test [14], 2.43%; in test [15], 2.64%; in test [16] it was 5.48%; in [17], 7.6%; in [18], -0.04%. Further, the inhibition was 51.5% in test [19] and 2.46% in test [20].

The term inhibition denotes the relative decrease from the control value, in per cent.
